Test results published in paper PMC11062922 (Nature Chemical Biology, 2023).
Like-named read-outs stand apart in the source and are kept apart here.

Key:
Design in all cases: species or system human, MV4-11 + K-562 + COLO205 + SK-N-BE2 + OVCAR-8
[1] = system: PRKCB; conditions: read-out: apparent Kd, n = 1
[2] = system: CDK10; conditions: read-out: apparent Kd, n = 1
[3] = system: MAP2K1; conditions: read-out: apparent Kd, n = 1
[4] = system: MAP2K2; conditions: read-out: apparent Kd, compound concentrations: 100 nM and 1000 nM (sheet 'Samples'), n = 1
[5] = system: MAP4K2; conditions: read-out: apparent Kd, compound concentrations: 100 nM and 1000 nM (sheet 'Samples'), n = 1
[6] = system: MAP4K3; conditions: read-out: apparent Kd, compound concentrations: 100 nM and 1000 nM (sheet 'Samples'), n = 1
[7] = system: ULK1; conditions: read-out: apparent Kd, n = 1
[8] = system: ACVR1; conditions: read-out: apparent Kd, n = 1
[9] = system: NEK9; conditions: read-out: apparent Kd, n = 1
[10] = system: PIK3C2A; conditions: read-out: apparent Kd, compound concentrations: 100 nM and 1000 nM (sheet 'Samples'), n = 1
[11] = system: STK26; conditions: read-out: apparent Kd, compound concentrations: 100 nM and 1000 nM (sheet 'Samples'), n = 1
[12] = system: IRAK4; conditions: read-out: apparent Kd, n = 1
[13] = system: AXL; conditions: read-out: apparent Kd, compound concentrations: 100 nM and 1000 nM (sheet 'Samples'), n = 1
[14] = system: PRKAA2; conditions: read-out: apparent Kd, compound concentrations: 100 nM and 1000 nM (sheet 'Samples'), n = 1
[15] = system: CSK; conditions: read-out: apparent Kd; compound concentrations:100 nM and 1000 nM (sheet 'Samples'); n = 1
[16] = system: EPHB1; conditions: read-out: apparent Kd; compound concentrations:100 nM and 1000 nM (sheet 'Samples'); n = 1
[17] = compound concentrations:100 nM and 1000 nM (sheet 'Samples')

Question: With CCn1c(-c2nonc2N)nc2c(C#CC(C)(C)O)nc(O[C@@H](CN)c3ccccc3)cc21.O=C(O)C(F)(F)F [GSK1007102B] as the molecule, how does the potency estimated from few doses [1, 17] read?
Answer: 111 nM

Question: For O=C(O)C(F)(F)F.O=c1[nH]ccc2nc(N[C@@H]3CCNC3)nc(Nc3ccc4c(c3)S(=O)(=O)CC4)c12 [GSK2181306A], which potency estimated from few doses ([2]; compound concentrations: 100 nM and 1000 nM (sheet 'Samples'), CATDS: 1.0545767640912401E-2) is on record?
Answer: 729 nM

Question: And the potency estimated from few doses ([3]; compound concentrations: 100 nM and 1000 nM (sheet 'Samples'), CATDS: 9.6647970877986305E-3)?
Answer: 947 nM

Question: What about the potency estimated from few doses ([4]; CATDS: 8.3394959268462601E-3) of the same molecule?
Answer: 1620 nM

Question: What about the potency estimated from few doses ([5]; CATDS: 2.4699396499264999E-2) of the same molecule?
Answer: 121 nM

Question: And the potency estimated from few doses ([6]; CATDS: 1.12434649854769E-2)?
Answer: 612 nM

Question: And the potency estimated from few doses ([7]; compound concentrations: 100 nM and 1000 nM (sheet 'Samples'), CATDS: 1.11724420901094E-2)?
Answer: 623 nM

Question: Which results are given for COc1cc(Nc2nccc(-c3cnn4ncccc34)n2)cc(OC)c1 [GW801372X]?
Answer: potency estimated from few doses ([8]; compound concentrations: 100 nM and 1000 nM (sheet 'Samples'), CATDS: 2.2901948138858801E-2): 739 nM; potency estimated from few doses ([9]; compound concentrations: 100 nM and 1000 nM (sheet 'Samples'), CATDS: 4.3233777925034599E-2): 142 nM; potency estimated from few doses ([10]; CATDS: 1.7083513618659799E-2): 2260 nM; potency estimated from few doses ([11]; CATDS: 1.6966130459451799E-2): 2340 nM

Question: COc1ccc(-c2cc3c(N)ncnc3o2)cc1 [GW642138X] was tested. Which potency estimated from few doses ([12]; compound concentrations: 100 nM and 1000 nM (sheet 'Samples'), CATDS: 9.7145824911744297E-2) did it give?
Answer: 1950 nM

Question: And the potency estimated from few doses ([4]; CATDS: 0.100903208593323)?
Answer: 1800 nM

Question: What about the potency estimated from few doses ([11]; CATDS: 0.100922192371782) of the same molecule?
Answer: 1800 nM

Question: For CN(C)CC(O)COc1ccc(Nc2nccc(-c3cnn4nc(N5CCOCC5)ccc34)n2)cc1 (centres unmarked) [GW767488X], which potency estimated from few doses [8, 17] is on record?
Answer: 455 nM

Question: And the potency estimated from few doses [2, 17]?
Answer: 1360 nM

Question: And the potency estimated from few doses [12, 17]?
Answer: 1630 nM

Question: And the potency estimated from few doses [9, 17]?
Answer: 314 nM

Question: And the potency estimated from few doses [7, 17]?
Answer: 793 nM

Question: Which potency estimated from few doses ([8]; compound concentrations: 100 nM and 1000 nM (sheet 'Samples'), CATDS: 7.8898197775333495E-3) does the source give for O=C(O)C(F)(F)F.O=C(O)C(F)(F)F.O=c1[nH]ccc2nc(N[C@@H]3CCCNC3)nc(Nc3ccc(S(=O)(=O)N4CCOCC4)cc3)c12.O=c1[nH]ccc2nc(N[C@@H]3CCCNC3)nc(Nc3ccc(S(=O)(=O)N4CCOCC4)cc3)c12 [GSK2177277A] here?
Answer: 605 nM

Question: And the potency estimated from few doses ([13]; CATDS: 1.0312125146775999E-2)?
Answer: 251 nM

Question: What about the potency estimated from few doses ([2]; compound concentrations: 100 nM and 1000 nM (sheet 'Samples'), CATDS: 2.6189541098699299E-2) of the same molecule?
Answer: 32 nM

Question: What about the potency estimated from few doses ([4]; CATDS: 5.9505583835806203E-3) of the same molecule?
Answer: 2520 nM

Question: And the potency estimated from few doses ([5]; CATDS: 1.18083453898033E-2)?
Answer: 173 nM

Question: What about the potency estimated from few doses ([6]; CATDS: 1.3665369195518201E-2) of the same molecule?
Answer: 120 nM

Question: And the potency estimated from few doses ([14]; CATDS: 4.4200978243391198E-2)?
Answer: 13.7 nM

Question: And the potency estimated from few doses ([1]; compound concentrations: 100 nM and 1000 nM (sheet 'Samples'), CATDS: 6.2704651327109501E-3)?
Answer: 1770 nM

Question: How did the potency estimated from few doses ([10]; CATDS: 2.3388870990997498E-2) turn out when c1ccc(-c2n[nH]cc2Nc2ccnc3ccccc23)nc1 [GW694077X] was run?
Answer: 1900 nM

Question: How did the potency estimated from few doses ([3]; compound concentrations: 100 nM and 1000 nM (sheet 'Samples'), CATDS: 9.4958067467462701E-2) turn out when COC(=O)c1cccc(NC(=O)NC2CCN(c3ccnc(Nc4cc(OC)c(OC)c(OC)c4)n3)C2)c1 (centres unmarked) [GSK1379767A] was run?
Answer: 2010 nM

Question: What about the potency estimated from few doses ([4]; CATDS: 9.7469990790668801E-2) of the same molecule?
Answer: 1880 nM

Question: And the potency estimated from few doses ([10]; CATDS: 9.3691802712770805E-2)?
Answer: 2080 nM

Question: How did the potency estimated from few doses [15] turn out when CC(=O)N[C@@H](Cc1ccc(OP(=O)(O)O)cc1)C(=O)N[C@H]1CCC(=O)N2CCC[C@@H](C(=O)NCc3ccc(Cl)cc3)N2C1=O [RO0325308-000] was run?
Answer: 1550 nM

Question: And the potency estimated from few doses [16]?
Answer: 71.6 nM

Question: What about the potency estimated from few doses [7, 17] of the same molecule?
Answer: 1610 nM

Question: Which potency estimated from few doses ([13]; CATDS: 1.01827981772752E-2) does the source give for COc1cc[nH]c1/C=C1\C(=O)Nc2ccc(F)c(C#CC3(O)CCNCC3)c21.Cl [RO0282986-001] here?
Answer: 1230 nM

Question: What about the potency estimated from few doses ([12]; compound concentrations: 100 nM and 1000 nM (sheet 'Samples'), CATDS: 1.1177652842318E-2) of the same molecule?
Answer: 889 nM

Question: And the potency estimated from few doses ([3]; compound concentrations: 100 nM and 1000 nM (sheet 'Samples'), CATDS: 1.0458763538178499E-2)?
Answer: 1120 nM

Question: And the potency estimated from few doses ([4]; CATDS: 1.07586832750675E-2)?
Answer: 1010 nM

Question: What about the potency estimated from few doses ([6]; CATDS: 9.73261825141249E-3) of the same molecule?
Answer: 1470 nM

Question: What about the potency estimated from few doses ([14]; CATDS: 1.2623383108322899E-2) of the same molecule?
Answer: 618 nM

Question: Which potency estimated from few doses [3, 17] does the source give for CS(=O)(=O)Nc1ccc(-c2ccnc3[nH]ccc23)cc1 [GSK993273A] here?
Answer: 1720 nM
